Among all 39,000 compounds or so, about 220 (0.56%) showed activity. The sample as a whole holds a higher share of actives than the screen did.
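Also: Wild-type cells incubated without shaking, value is the mean of two biological replicates.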

The test system of this assay is Escherichia coli K-12 BW25113. The assay is described as follows: relative growth (OD600 normalised to plate interquartile mean) (fraction); higher = less growth inhibition, active = 0.2 or less. The settings on record: 50 µM; LB; incubation time: overnight (16-24 h).
Turning to `Cc1noc(C)c1S(=O)(=O)Nc1ccc2c(c1)C(=O)N([C@H](C)CO)C[C@@H](C)[C@H](CN(C)C(=O)NC1CCCCC1)O2`, the relative growth was 1.01 (inactive). Take `C[C@@H]1CN([C@@H](C)CO)C(=O)c2cc(-c3ccc(C(=O)N(C)C)cc3)cnc2O[C@H]1CN(C)C(=O)c1cccnc1`: the relative growth is 1.03 (inactive). On to `COC1C=COC2(C)Oc3c(C)c(O)c4c(O)c(c(C=NN5CCN(C6CCCC6)CC5)c(O)c4c3C2=O)NC(=O)C(C)=CC=CC(C)C(O)C(C)C(O)C(C)C(OC(C)=O)C1C` (stereo not drawn), for which the relative growth was 0.0719 (active). For `COc1ccccc1CNC(=O)C[C@@H]1C[C@@H]2c3cc(NC(=O)NC4CCCC4)ccc3O[C@@H]2[C@H](CO)O1`, the relative growth is 0.983 (inactive). The figure for `NCc1ccccc1-n1cccn1` is 1 (inactive); for `Cc1cc(=O)c(C(=O)N[C@@H](C(=O)N[C@@H]2C(=O)N3C(C(=O)O)=C(CSc4nnnn4C)CS[C@H]23)c2ccc(O)cc2)c[nH]1` it is 0.0389 (active). On to `COc1ccc(C(=O)O)c(O)c1OC`, for which the relative growth is 1.03 (inactive).

For `Cc1ccc(S(=O)(=O)N(C)C[C@H]2Oc3c(NS(=O)(=O)c4cn(C)cn4)cccc3C(=O)N([C@@H](C)CO)C[C@@H]2C)cc1`, the relative growth was 0.959 (inactive). The figure for `COc1ccc(S(=O)(=O)N(C)C[C@@H]2OCCCC[C@@H](C)Oc3ccc(NC(=O)Nc4cccc5ccccc45)cc3C(=O)N([C@H](C)CO)C[C@@H]2C)cc1` is 1.03 (inactive). Under `CN(C)c1cc(NC(=O)CNC(C)(C)C)c(O)c2c1C[C@H]1C[C@H]3[C@H](N(C)C)C(=O)[C@@H](C(N)=O)C(=O)[C@@]3(O)C(=O)[C@H]1C2=O` stands 1.01 (inactive); under `O=c1c(O[C@@H]2O[C@H](CO)[C@@H](O)[C@H](O)[C@H]2O)c(-c2ccc(O)c(O)c2)oc2cc(O)cc(O)c12`, 1.04 (inactive). With `C=C1c2cccc(O)c2C(=O)[C@@H]2C(=O)[C@]3(O)C(=O)[C@@H](C(N)=O)C(=O)[C@@H](N(C)C)[C@@H]3[C@@H](O)[C@H]12`, the relative growth was 0.0752 (active). As to `CCNC(=O)C[C@@H]1CC[C@H]2[C@H](COc3ccc(NS(=O)(=O)c4ccccc4C)cc3C(=O)N2C)O1`, the relative growth is 0.981 (inactive). With `CC(C)CC#Cc1cnc2c(c1)C(=O)N([C@@H](C)CO)C[C@@H](C)[C@H](CN(C)C(=O)CCN1CCCCC1)O2`, the relative growth was 0.987 (inactive). For the molecule `O=C(C[C@@H]1CC[C@H](NC(=O)c2cnccn2)[C@@H](CO)O1)NCc1ccccc1F`, the relative growth was 0.993 (inactive). In the case of `C[C@@H]1CN([C@H](C)CO)C(=O)Cc2cc(NC(=O)Nc3ccc(F)cc3)ccc2O[C@@H]1CN(C)S(C)(=O)=O`, the relative growth is 0.979 (inactive).

The record behind these values is the supplement of paper PMC9446081.
